Source: PubChem BioAssay (NCATS)
Several values for one entry are separate records, joined by “and”; a condition that tells them apart may be missing. Equal values may be shown once. Results filed as inconclusive are left out. Unmarked numbers belong to inactive results. Activity calls are given as the source filed them. The call rests on the fitted dose curve; in most records, active means well fitted curve in the direction sought with a large enough effect; inconclusive means small, poorly fitted or top-dose-only effect, or another doubt; inactive means no such curve, though single readings can be large; an effect the other way counts as inactive or inconclusive.

Tests used:
[1] = qHTS Assay for Identifying Gametocytocidal Compounds (AID 743244);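 on max response: actives lower the fluorescent signal which means gametocytes are killed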; conditions: P. falciparum 3D7 stage III-V gametocytes, alamarBlue, 72 h; max response: stronger effect = lower value
How it was run: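 P. falciparum 3D7 stage III–V gametocytes (20,000 cells/well) were exposed to compounds for 72 h at 37 °C, 5% CO2. AlamarBlue was then added for 24 h; decreased resorufin fluorescence (Ex 525/Em 598 nm) indicated loss of viability.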

[2] = P-glycoprotein substrates identified in KB-8-5-11 adenocarcinoma cell line, qHTS therapeutic library screen (AID 1346987); further: nearly all actives have a fitted effect of over 65% in size
How it was run: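 Compounds are pinned in dose-response onto KB-8-5-11 cells (500 cells/well, colchicine-free medium) and left 72 h at 37 degree C. CellTiter-Glo luminescence then yields AC50 values.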
On the % scale 0 is the no-effect control and ±100 the full control effect; potency means the concentration at half of the fitted maximal effect.

SMILES	max response [1]	Potency [2]	Potency [1]
C[C@H](/C=C/[C@H](C)C(C)(C)O)[C@H]1CC[C@H]2/C(=C/C=C3C[C@@H](O)C[C@H](O)C3)CCC[C@]12C	11.6%	8.2 µM (active)	–
C[C@H]1C[C@@H]2[C@H]([C@@H](O)C[C@@]3(C)[C@H]2CC[C@]3(O)C(=O)COC(=O)CCC(=O)O)[C@@]2(C)C=CC(=O)C=C12	-6.5%	inactive	–
COc1ccc(C2NC(=S)N3C(c4ccc(OC)c(OC)c4)NC(=S)N23)cc1OC (configuration not stated)	–	inactive	0.0023 µM (active)
CCC(c1ccccc1)c1noc(CCN(CC)CC)n1 (configuration not stated)	15%	inactive	–
CN1CC(O)c2cc(N=NC(N)=O)c(O)cc21 (configuration not stated)	-4.67%	inactive	–
CC(=O)O[C@H]1CC[C@@]2(C)C(=CC[C@H]3[C@@H]4CC[C@H](C(C)=O)[C@@]4(C)CC[C@@H]32)C1	3.94%	inactive	–
CCC(C)(C)OC(=O)N[C@@H](Cc1c[nH]c2ccccc12)C(=O)N[C@@H](CCSC)C(=O)N[C@@H](CC(=O)O)C(=O)N[C@@H](Cc1ccccc1)C(N)=O	-0.189%	inactive	–
COC1=C(C(=O)O)N2C(=O)[C@@H](NC(=O)[C@H](N)C3=CCC=CC3)[C@H]2SC1	-12.6%	inactive	–
CCCCCCCCCCCCCCCCCC(=O)OCCO	-0.219%	inactive	–
CC#CCC(C)[C@H](O)/C=C/[C@@H]1[C@H]2C/C(=C/CCCC(=O)O)C[C@H]2C[C@H]1O (some centres not stated)	11.1%	inactive	–
O=S(O)CO	18.2%	inactive	–
C/C=C1\NC(=O)[C@H]2CSSCC/C=C/[C@H](CC(=O)N[C@H](C(C)C)C(=O)N2)OC(=O)C(C(C)C)NC1=O (some centres not stated)	–	20.6 µM (active)	0.59 µM (active)
O=C(Cn1cnnn1)N[C@@H]1C(=O)N2C(C(=O)O)=C(CSc3nncs3)CS[C@H]12	1.4% and 3.1%	inactive	–
CCC(=O)OCC(=O)[C@@]1(OC(=O)CC)[C@@H](C)C[C@H]2[C@@H]3CCC4=CC(=O)C=C[C@]4(C)[C@@]3(Cl)[C@@H](O)C[C@@]21C	0.406%	inactive	–
CCCCCCCCCCCCCCCC(=O)O[C@@H]1CC(C)=C(/C=C/C(C)=C/C=C/C(C)=C/C=C/C=C(C)/C=C/C=C(C)/C=C/C2=C(C)C[C@@H](OC(=O)CCCCCCCCCCCCCCC)CC2(C)C)C(C)(C)C1	1.34%	inactive	–
COc1cc2[nH]c(C)c(CCN3CCN(c4ccccc4)CC3)c2cc1OC	16.1%	inactive	–

SMILES	max response [1]	Potency [2]	Potency [1]
Nc1c(CC(=O)O)cccc1C(=O)c1ccccc1	-9.51% and 6.92%	inactive	–
CS(=O)(=O)OCCCNCCCOS(C)(=O)=O	-15.1%	inactive	–
CC(C)(C)NC(=O)[C@H]1CC[C@H]2[C@@H]3CC=C4C=C(C(=O)O)CC[C@]4(C)[C@H]3CC[C@]12C	-20.3%	inactive	–
CCOC(=O)COc1ccc2c(C)c(CCN(CC)CC)c(=O)oc2c1	15%	inactive	–
CNC[C@@H]1CC[C@@H](N)[C@@H](O[C@H]2[C@H](O)[C@@H](O[C@H]3OC[C@](C)(O)[C@H](NC)[C@H]3O)[C@H](N)C[C@@H]2N)O1	-11.2%	inactive	–
CCCOc1ccc2nc(NC(=O)OC)sc2c1	-5%	5.8 µM (active)	–
O=C(Cn1c(=O)sc2ccc(Cl)cc21)N1CCN(CCO)CC1	-8.47%	inactive	–
O=C[C@H](O)[C@@H](O)[C@H](O)[C@H](O)CO	-1.25%	inactive	–
COc1cc([C@@H]2c3cc4c(cc3C(O[C@@H]3O[C@@H]5COC(c6cccs6)O[C@H]5[C@H](O)[C@H]3O)C3COC(=O)[C@@H]32)OCO4)cc(OC)c1O (some centres not stated)	-13.4%	inactive	–
O=C[C@H](O)[C@@H](O)[C@H](O[C@H]1O[C@H](CO)[C@@H](O[C@H]2O[C@H](CO)[C@@H](O)[C@H](O)[C@H]2O)[C@H](O)[C@H]1O)[C@H](O)CO	10.4%	inactive	–
O=C(O)c1ccccc1[O-].O=C(O)c1ccccc1[O-].[Zn+2]	3.06%	inactive	–
CC#CCC(C)[C@H](O)/C=C/[C@@H]1[C@H]2c3cccc(CCCC(=O)O)c3O[C@H]2C[C@H]1O (some centres not stated)	6.65%	inactive	–
CCCCCCCCCCCCCCCC(=O)OC[C@H](O)[C@H]1OC(=O)C(O)=C1O	0.191%	inactive	–
CC(C)(C)CC(=O)OCC(=O)[C@@]12OC(C)(C)O[C@@H]1C[C@H]1[C@@H]3CCC4=CC(=O)C=C[C@]4(C)[C@@]3(F)[C@@H](O)C[C@@]12C	-15%	inactive	–
CCCCCCCCCCCCCCCC(=O)OCCC1CCN(CCCN2c3ccccc3Sc3ccc(S(=O)(=O)N(C)C)cc32)CC1	-11.1%	inactive	–
